Several values for one entry are separate records, joined by “and”; a condition that tells them apart may be missing. Equal values may be shown once. Hit rate of the full screen: of about 5,500 compounds, about 2,000 (36%) were called active. Not shown: some 18% with an inconclusive outcome. Rule as the data show it: active = normalized growth mostly below about 0.91 (no sharp cut-off); inconclusive = no clear call, values can overlap the other calls; inactive = mostly above about 0.92. Some of the results follow.
Test: chemical genetic growth profiling, strain panel (AID 1159580);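 also: tested at 20 µM; growth read once vehicle control cultures reached saturation at 30 °C; 1 = growth at the plate median or of vehicle wells; lower values mean less growth of the strain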
Details: S. cerevisiae deletion strains, growth OD

## C=C(CC)C(=O)c1ccc(OCC(=O)O)c(Cl)c1Cl
Locus YAL013W, strain DEP1, stronger effect = lower value
  normalized growth: 0.984 (inactive)
Locus YAL021C, strain ccr4, stronger effect = lower value
  normalized growth: 1 (inactive)
Locus YAL026C, strain drs2, stronger effect = lower value
  normalized growth: 0.98 (inactive)
Locus YAL030W, strain snc1, stronger effect = lower value
  normalized growth: 1.01 (inactive)
Locus YBL061C, strain skt5, stronger effect = lower value
  normalized growth: 1 (inactive)
Locus YBR009C, strain hhf1, stronger effect = lower value
  normalized growth: 1.01 (inactive)
Locus YBR021W, strain FUR4, stronger effect = lower value
  normalized growth: 1.02 (inactive)
Locus YBR023C, strain chs3, stronger effect = lower value
  normalized growth: 1.03 (inactive)
Locus YBR171W, strain sec66, stronger effect = lower value
  normalized growth: 1.01 (inactive)
Locus YBR229C, strain ROT2, stronger effect = lower value
  normalized growth: 0.951 (inactive)
Locus YBR231C, strain swc5, stronger effect = lower value
  normalized growth: 0.972 (inactive)
Locus YBR279W, strain paf1, stronger effect = lower value
  normalized growth: 1.01 (inactive)
Locus YCL011C, strain gbp2, stronger effect = lower value
  normalized growth: 1.03 (inactive)
Locus YCL016C, strain dcc1, stronger effect = lower value
  normalized growth: 1.04 (inactive)
Locus YCL029C, strain bik1, stronger effect = lower value
  normalized growth: 0.973 (inactive)
Locus YCL061C, strain MRC1, stronger effect = lower value
  normalized growth: 1.03 (inactive)
Locus YCL069W, strain vba3, stronger effect = lower value
  normalized growth: 1 (inactive)
Locus YCR088W, strain abp1, stronger effect = lower value
  normalized growth: 1.01 (inactive)
Locus YDL005C, strain med2, stronger effect = lower value
  normalized growth: 0.999 (inactive)
Locus YDL035C, strain GPR1, stronger effect = lower value
  normalized growth: 0.988 (inactive)
Locus YDL040C, strain nat1, stronger effect = lower value
  normalized growth: 0.994 (inactive)
Locus YDL074C, strain BRE1, stronger effect = lower value
  normalized growth: 0.986 (inactive)
Locus YDL101C, strain DUN1, stronger effect = lower value
  normalized growth: 0.983 (inactive)
Locus YDL134C, strain PPH21, stronger effect = lower value
  normalized growth: 0.972 (inactive)
Locus YDL185W, strain tfp1, stronger effect = lower value
  normalized growth: 0.882 (active)
Locus YDL192W, strain arf1, stronger effect = lower value
  normalized growth: 0.972 (inactive)
Locus YDR001C, strain nth1, stronger effect = lower value
  normalized growth: 1 (inactive)
Locus YDR069C, strain doa4, stronger effect = lower value
  normalized growth: 0.99 (inactive)
Locus YDR101C, strain arx1, stronger effect = lower value
  normalized growth: 0.92 (inactive)
Locus YDR137W, strain rgp1, stronger effect = lower value
  normalized growth: 1.01 (inactive)
Locus YDR150W, strain NUM1, stronger effect = lower value
  normalized growth: 0.976 (inactive)
Locus YDR159W, strain sac3, stronger effect = lower value
  normalized growth: 0.955 (inactive)
Locus YDR162C, strain NBP2, stronger effect = lower value
  normalized growth: 0.966 (inactive)
Locus YDR195W, strain ref2
  normalized growth: 0.974 (inactive)
Locus YDR297W, strain sur2, stronger effect = lower value
  normalized growth: 1.02 (inactive)
Locus YDR318W, strain mcm21, stronger effect = lower value
  normalized growth: 0.992 (inactive)
Locus YDR334W, strain swr1, stronger effect = lower value
  normalized growth: 1 (inactive)
Locus YDR335W, strain msn5, stronger effect = lower value
  normalized growth: 1.01 (inactive)
Locus YDR388W, stronger effect = lower value
  normalized growth: 0.972 (inactive)
Locus YDR392W, strain spt3, stronger effect = lower value
  normalized growth: 0.948 (inactive)
Locus YDR502C, strain sam2, stronger effect = lower value
  normalized growth: 0.984 (inactive)
Locus YEL003W, strain gim4, stronger effect = lower value
  normalized growth: 0.985 (inactive)
Locus YEL037C, strain rad23, stronger effect = lower value
  normalized growth: 1 (inactive)
Locus YEL061C, strain CIN8 (second series), stronger effect = lower value
  normalized growth: 1 (inactive)
Locus YEL061C, strain CIN8, stronger effect = lower value
  normalized growth: 0.996 (inactive)
Locus YER015W, strain faa2, stronger effect = lower value
  normalized growth: 0.993 (inactive)
Locus YER016W, strain bim1, stronger effect = lower value
  normalized growth: 0.993 (inactive)
Locus YER110C, stronger effect = lower value
  normalized growth: 0.963 (inactive)
Locus YER111C, strain swi4, stronger effect = lower value
  normalized growth: 1 (inactive)
Locus YER155C, strain BEM2 (second series), stronger effect = lower value
  normalized growth: 0.997 (inactive)
Locus YER155C, strain BEM2, stronger effect = lower value
  normalized growth: 0.998 (inactive)
Locus YER167W, strain BCK2, stronger effect = lower value
  normalized growth: 1 (inactive)
Locus YFR010W, strain ubp6, stronger effect = lower value
  normalized growth: 1.01 (inactive)
Locus YGL078C, strain dbp3, stronger effect = lower value
  normalized growth: 0.954 (inactive)
Locus YGL086W, strain mad1, stronger effect = lower value
  normalized growth: 0.977 (inactive)
Locus YGL167C, strain pmr1, stronger effect = lower value
  normalized growth: 1.01 (inactive)
Locus YGL173C, strain kem1, stronger effect = lower value
  normalized growth: 1 (inactive)
Locus YGL227W, strain vid30, stronger effect = lower value
  normalized growth: 1.01 (inactive)
Locus YGL240W, strain doc1, stronger effect = lower value
  normalized growth: 1.02 (inactive)
Locus YGL248W, strain PDE1, stronger effect = lower value
  normalized growth: 0.985 (inactive)
Locus YGL253W, strain hxk2, stronger effect = lower value
  normalized growth: 0.988 (inactive)
Locus YGR078C, strain PAC10, stronger effect = lower value
  normalized growth: 0.964 (inactive)
Locus YGR135W, strain pre9, stronger effect = lower value
  normalized growth: 1.05 (inactive)
Locus YGR229C, strain SMI1, stronger effect = lower value
  normalized growth: 1 (inactive)
Locus YGR252W, strain gcn5, stronger effect = lower value
  normalized growth: 1.2 (inactive)
Locus YHR013C, strain ard1, stronger effect = lower value
  normalized growth: 1.04 (inactive)
Locus YHR027C, strain rpn1, stronger effect = lower value
  normalized growth: 1.02 (inactive)
Locus YHR030C, strain SLT2, stronger effect = lower value
  normalized growth: 0.985 (inactive) and 0.868 (inactive)
Locus YHR079C, strain IRE1 (second series), stronger effect = lower value
  normalized growth: 0.982 (inactive)
Locus YHR079C, strain IRE1, stronger effect = lower value
  normalized growth: 0.869 (inactive)
Locus YHR094C, strain hxt1, stronger effect = lower value
  normalized growth: 0.955 (inactive)
Locus YHR129C, strain ARP1, stronger effect = lower value
  normalized growth: 0.977 (inactive)
Locus YHR142W, strain chs7, stronger effect = lower value
  normalized growth: 1.04 (inactive)
Locus YHR200W, strain rpn10, stronger effect = lower value
  normalized growth: 0.984 (inactive)
Locus YIL066C, strain RNR3, stronger effect = lower value
  normalized growth: 0.968 (inactive)
Locus YIL073C, strain SPO22, stronger effect = lower value
  normalized growth: 0.995 (inactive)
Locus YIL125W, strain kgd1, stronger effect = lower value
  normalized growth: 0.927 (active)
Locus YIR030C, strain dcg1, stronger effect = lower value
  normalized growth: 0.993 (inactive)
Locus YJL092W, strain hpr5, stronger effect = lower value
  normalized growth: 1.01 (inactive)
Locus YJL095W, strain BCK1 (second series), stronger effect = lower value
  normalized growth: 1.03 (inactive)
Locus YJL095W, strain BCK1, stronger effect = lower value
  normalized growth: 1 (inactive) and 0.835 (active)
Locus YJL115W, strain asf1, stronger effect = lower value
  normalized growth: 1 (inactive)
Locus YJL129C, strain trk1, stronger effect = lower value
  normalized growth: 1.02 (inactive)
Locus YJL134W, strain LCB3, stronger effect = lower value
  normalized growth: 0.983 (inactive)
Locus YJL154C, strain vps35, stronger effect = lower value
  normalized growth: 0.997 (inactive)
Locus YJL164C, strain tpk1, stronger effect = lower value
  normalized growth: 1.03 (inactive)
Locus YJL166W, strain qcr8, stronger effect = lower value
  normalized growth: 1.05 (inactive)
Locus YJL168C, strain set2, stronger effect = lower value
  normalized growth: 0.971 (inactive)

— PubChem BioAssay AID1159580 (chemical genetic matrix, 2015)
